Experimental data reported in the supplement of paper PMC11732987, “Enantioselective OTUD7B fragment discovery through chemoproteomics screening and high-throughput optimisation” (Communications Chemistry, 2025).

Tests used:
Experiment in all cases: log2 ratio of Biotin-Ahx-Ub-VS probe labelling (fragment/DMSO); higher = less target engagement (more negative = stronger competition), active = hit call of the paper (q ≤ 0.05, log2 ratio ≤ -1)
Details in all cases: compound concentration: 200 uM; treatment time: 3 h
USP19 = molecular target: T1, USP19 (UniProt O94966)
T1 sequence (whole entry): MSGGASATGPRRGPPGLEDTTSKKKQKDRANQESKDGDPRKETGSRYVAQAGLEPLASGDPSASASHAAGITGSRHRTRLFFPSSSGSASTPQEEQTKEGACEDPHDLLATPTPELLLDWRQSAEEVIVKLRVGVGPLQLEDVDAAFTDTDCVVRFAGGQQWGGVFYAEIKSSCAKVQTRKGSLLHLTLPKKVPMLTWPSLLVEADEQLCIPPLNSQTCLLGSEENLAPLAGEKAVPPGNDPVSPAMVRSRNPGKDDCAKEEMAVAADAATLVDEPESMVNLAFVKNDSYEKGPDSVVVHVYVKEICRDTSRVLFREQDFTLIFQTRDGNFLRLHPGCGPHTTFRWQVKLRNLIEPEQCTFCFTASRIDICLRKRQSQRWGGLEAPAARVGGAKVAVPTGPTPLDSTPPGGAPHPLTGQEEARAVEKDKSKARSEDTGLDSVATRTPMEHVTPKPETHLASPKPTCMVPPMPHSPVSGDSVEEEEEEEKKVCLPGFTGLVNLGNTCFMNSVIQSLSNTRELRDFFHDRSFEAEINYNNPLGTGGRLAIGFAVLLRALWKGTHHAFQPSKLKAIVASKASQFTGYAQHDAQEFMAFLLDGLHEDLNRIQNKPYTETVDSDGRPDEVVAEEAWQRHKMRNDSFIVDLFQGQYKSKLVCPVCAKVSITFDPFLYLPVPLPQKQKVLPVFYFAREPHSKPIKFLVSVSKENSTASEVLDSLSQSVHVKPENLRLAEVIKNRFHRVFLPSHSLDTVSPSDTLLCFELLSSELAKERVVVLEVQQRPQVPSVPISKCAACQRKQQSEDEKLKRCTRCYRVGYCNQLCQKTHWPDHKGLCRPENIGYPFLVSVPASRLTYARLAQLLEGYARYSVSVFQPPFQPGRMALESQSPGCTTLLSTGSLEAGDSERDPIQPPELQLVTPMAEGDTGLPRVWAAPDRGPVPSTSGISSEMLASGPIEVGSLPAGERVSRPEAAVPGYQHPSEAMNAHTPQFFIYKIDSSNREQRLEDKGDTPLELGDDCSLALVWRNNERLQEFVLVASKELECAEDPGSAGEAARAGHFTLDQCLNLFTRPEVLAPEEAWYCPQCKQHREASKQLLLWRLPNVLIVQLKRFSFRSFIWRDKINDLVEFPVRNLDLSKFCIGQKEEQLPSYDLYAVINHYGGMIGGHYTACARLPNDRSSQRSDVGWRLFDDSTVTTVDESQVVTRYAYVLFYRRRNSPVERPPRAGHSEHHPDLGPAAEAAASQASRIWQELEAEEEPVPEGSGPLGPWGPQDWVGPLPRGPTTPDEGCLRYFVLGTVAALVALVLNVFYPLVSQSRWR
How it was run: (§1)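 Each value is an average log2 ratio of fragment to vehicle, tested by unpaired t-test. The underlying Spectronaut label-free quantities were global-median-normalised, and only proteins with ≥2 unique peptides were included. Triplicate HEK293T lysate samples (495 µg) were exposed to fragment at 200 µM or vehicle for 3 h, then to Biotin-Ahx-Ub-VS at 0.5 µM final for 1 h, before NeutrAvidin enrichment of labelled DUBs, LysC and trypsin digestion, and diaPASEF LC-MS/MS.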

USP24 = USP24 (UniProt Q9UPU5)
How it was run: as §1

USP25 = molecular target: T2, USP25 (UniProt Q9UHP3)
T2 sequence (whole entry): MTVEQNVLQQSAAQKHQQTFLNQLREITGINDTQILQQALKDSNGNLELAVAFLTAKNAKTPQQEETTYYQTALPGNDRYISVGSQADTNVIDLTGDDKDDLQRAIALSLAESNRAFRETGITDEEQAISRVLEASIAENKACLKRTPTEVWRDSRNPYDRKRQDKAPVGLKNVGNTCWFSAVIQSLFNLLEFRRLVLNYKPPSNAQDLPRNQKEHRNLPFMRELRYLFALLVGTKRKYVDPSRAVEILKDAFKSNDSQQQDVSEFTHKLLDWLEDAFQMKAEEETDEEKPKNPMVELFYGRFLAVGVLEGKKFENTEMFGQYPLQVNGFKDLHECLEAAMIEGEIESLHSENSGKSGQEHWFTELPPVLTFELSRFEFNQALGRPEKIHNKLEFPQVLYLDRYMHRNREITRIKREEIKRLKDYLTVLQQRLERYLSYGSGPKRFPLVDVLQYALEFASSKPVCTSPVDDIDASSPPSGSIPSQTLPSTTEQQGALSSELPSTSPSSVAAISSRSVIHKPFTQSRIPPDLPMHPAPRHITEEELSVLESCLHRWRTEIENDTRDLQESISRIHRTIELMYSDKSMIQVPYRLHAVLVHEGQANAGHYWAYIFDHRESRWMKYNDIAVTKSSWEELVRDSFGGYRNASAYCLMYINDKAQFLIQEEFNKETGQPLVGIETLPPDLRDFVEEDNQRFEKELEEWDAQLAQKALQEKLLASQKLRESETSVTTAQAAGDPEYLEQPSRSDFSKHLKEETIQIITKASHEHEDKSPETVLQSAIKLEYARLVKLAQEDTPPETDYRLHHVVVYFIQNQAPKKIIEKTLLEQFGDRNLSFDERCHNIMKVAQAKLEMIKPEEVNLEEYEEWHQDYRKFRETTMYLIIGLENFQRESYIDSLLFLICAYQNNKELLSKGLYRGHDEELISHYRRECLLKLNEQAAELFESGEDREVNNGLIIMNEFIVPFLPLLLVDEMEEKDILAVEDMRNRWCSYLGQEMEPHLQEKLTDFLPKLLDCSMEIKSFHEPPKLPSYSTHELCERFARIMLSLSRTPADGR
How it was run: as §1

USP28 = molecular target: T3, USP28 (UniProt Q96RU2)
T3 sequence (whole entry): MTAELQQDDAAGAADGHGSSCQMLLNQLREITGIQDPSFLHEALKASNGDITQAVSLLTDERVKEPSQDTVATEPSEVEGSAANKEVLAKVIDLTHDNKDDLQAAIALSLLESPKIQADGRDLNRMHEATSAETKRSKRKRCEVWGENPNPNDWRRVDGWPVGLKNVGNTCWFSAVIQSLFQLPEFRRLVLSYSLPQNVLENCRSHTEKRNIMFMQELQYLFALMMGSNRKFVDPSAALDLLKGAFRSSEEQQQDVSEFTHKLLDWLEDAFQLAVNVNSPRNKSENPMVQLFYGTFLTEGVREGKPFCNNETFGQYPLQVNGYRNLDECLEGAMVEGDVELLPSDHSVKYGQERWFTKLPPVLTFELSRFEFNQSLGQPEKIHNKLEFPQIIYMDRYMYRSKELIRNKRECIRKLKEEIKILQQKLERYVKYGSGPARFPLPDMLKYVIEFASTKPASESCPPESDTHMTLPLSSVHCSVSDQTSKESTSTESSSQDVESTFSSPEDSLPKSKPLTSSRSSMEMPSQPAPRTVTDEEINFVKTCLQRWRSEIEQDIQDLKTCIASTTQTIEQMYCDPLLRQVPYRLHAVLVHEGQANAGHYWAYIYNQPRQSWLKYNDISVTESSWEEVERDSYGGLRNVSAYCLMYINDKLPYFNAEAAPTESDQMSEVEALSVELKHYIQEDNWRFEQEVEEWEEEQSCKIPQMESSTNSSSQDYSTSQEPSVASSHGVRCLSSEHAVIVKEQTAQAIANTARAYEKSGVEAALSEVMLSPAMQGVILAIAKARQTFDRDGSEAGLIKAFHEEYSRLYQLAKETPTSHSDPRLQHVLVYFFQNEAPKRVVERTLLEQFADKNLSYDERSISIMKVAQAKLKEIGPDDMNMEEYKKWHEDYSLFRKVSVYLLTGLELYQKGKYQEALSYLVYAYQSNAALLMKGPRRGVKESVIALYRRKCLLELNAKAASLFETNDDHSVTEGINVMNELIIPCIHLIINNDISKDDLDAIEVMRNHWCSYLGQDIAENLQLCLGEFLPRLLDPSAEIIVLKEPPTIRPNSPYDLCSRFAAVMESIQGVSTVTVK
How it was run: as §1

Measured: log2 ratio of Biotin-Ahx-Ub-VS probe labelling

USP24, sequence (Q9UPU5 whole entry): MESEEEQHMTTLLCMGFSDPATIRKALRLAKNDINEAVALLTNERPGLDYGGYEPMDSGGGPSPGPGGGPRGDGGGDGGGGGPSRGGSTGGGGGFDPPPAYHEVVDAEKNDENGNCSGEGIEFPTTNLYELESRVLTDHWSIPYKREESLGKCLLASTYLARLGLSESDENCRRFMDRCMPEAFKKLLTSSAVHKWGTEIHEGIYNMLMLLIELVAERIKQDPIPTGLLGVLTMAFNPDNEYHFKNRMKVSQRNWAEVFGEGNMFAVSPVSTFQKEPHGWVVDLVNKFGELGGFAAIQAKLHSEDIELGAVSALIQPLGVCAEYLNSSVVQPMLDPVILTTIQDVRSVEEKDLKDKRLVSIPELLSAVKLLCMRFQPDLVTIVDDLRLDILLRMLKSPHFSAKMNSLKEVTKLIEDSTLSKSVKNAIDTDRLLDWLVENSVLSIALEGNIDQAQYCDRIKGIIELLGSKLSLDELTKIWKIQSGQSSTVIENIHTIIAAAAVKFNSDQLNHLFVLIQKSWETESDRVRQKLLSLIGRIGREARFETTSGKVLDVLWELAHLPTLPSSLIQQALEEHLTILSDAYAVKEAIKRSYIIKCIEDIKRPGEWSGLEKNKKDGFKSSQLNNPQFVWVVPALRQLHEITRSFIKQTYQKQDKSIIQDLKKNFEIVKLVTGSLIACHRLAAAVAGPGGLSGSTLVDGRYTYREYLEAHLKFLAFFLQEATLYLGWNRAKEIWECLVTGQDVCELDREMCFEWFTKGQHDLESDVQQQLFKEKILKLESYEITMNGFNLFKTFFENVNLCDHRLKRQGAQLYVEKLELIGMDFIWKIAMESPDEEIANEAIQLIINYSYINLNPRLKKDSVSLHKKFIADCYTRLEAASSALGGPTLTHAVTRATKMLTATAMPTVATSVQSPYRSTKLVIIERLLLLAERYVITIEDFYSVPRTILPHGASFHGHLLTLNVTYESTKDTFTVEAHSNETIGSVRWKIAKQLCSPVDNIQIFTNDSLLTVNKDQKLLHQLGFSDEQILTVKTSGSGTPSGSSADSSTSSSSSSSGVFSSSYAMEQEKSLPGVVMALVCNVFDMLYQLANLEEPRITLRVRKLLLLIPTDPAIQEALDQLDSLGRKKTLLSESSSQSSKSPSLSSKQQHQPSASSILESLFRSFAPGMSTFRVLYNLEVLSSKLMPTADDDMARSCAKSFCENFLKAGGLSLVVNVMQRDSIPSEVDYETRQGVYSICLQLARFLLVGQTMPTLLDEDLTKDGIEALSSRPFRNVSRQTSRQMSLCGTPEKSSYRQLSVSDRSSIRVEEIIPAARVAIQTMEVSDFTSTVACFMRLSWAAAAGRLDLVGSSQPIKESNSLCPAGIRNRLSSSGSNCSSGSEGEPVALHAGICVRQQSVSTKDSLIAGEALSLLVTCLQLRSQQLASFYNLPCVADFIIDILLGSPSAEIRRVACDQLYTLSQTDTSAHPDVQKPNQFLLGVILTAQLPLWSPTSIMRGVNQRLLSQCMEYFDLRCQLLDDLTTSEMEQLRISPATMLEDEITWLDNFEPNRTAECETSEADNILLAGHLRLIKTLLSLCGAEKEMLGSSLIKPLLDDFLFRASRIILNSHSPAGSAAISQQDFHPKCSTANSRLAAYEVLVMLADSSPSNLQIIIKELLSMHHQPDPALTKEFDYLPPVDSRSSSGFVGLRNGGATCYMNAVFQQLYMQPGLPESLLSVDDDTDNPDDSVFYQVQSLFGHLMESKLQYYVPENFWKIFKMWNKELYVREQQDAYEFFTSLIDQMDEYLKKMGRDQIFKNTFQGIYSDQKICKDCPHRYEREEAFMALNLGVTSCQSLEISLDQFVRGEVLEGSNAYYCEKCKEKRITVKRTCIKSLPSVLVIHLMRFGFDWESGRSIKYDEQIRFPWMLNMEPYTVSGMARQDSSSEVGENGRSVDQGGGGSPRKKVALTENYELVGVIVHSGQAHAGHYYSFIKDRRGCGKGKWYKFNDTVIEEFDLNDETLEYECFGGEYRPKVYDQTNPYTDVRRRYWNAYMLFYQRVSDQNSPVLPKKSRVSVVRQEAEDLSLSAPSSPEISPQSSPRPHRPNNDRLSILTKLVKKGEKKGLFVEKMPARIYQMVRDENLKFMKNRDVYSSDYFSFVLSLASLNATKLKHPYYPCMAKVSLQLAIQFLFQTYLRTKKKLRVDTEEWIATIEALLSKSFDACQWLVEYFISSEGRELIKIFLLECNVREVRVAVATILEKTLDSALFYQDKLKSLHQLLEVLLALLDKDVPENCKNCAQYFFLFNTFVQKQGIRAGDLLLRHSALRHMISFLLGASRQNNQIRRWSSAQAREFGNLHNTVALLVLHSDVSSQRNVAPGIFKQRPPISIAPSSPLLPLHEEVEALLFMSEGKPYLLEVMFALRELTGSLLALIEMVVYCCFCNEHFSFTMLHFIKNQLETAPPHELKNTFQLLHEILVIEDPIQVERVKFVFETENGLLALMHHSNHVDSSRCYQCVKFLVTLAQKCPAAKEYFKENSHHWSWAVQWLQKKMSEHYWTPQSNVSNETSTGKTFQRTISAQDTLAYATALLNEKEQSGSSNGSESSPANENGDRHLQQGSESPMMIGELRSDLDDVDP

O=C(CCl)NCc1noc(C2CC2)n1
inactive: USP19 0.0297 | USP24 -0.225 | USP25 -0.329 | USP28 -0.393
